Assay [1] deals with Lysosomal acid glucosylceramidase (Homo sapiens) (UniProt P04062). In words: Glucocerebrosidase-p2 (AID 348; in the data active = potency below about 10 µM; also: potency is read from the fitted curve at half-maximal effect). Particulars: purified GBA, blue fluorogenic substrate, 40 min. Put shortly:
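Compounds titrated from 0.6 nM upwards against 0.2 nM enzyme in pH 5.9 citric acid/KH2PO4, taurocholate, tween-20; blue fluorogenic substrate 80 uM, 40 min room temperature, stopped and read Ex 365/Em 440 for AC50.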

Assay [2] is described as follows: AP1 Signaling Pathway (AID 357).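 Also: ME-180 reporter cells stimulated with EGF at its EC50 level; % is scaled to controls: 0 for no effect and ±100 for the full control effect.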 Particulars: ME-180 AP-1-bla reporter, EGF-induced, beta-lactamase ratio, 5 h; at 7.69 µM (top of the series) unless noted. Put shortly:
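Beta-lactamase reporter under AP-1 response element, ME-180 background. Stimulus: EC50 EGF. Compound exposure 5 h, 37 °C. Detection: CCF4, 2.5 h RT, 460/530 nm. Values: AC50 from titration.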

Assay [3] in a line: NFAT Signaling Pathway (AID 444).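 Also: carbachol stimulus at about its EC50 of 1 µM final; % is scaled to controls: 0 for no effect and ±100 for the full control effect.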 Particulars: Jurkat NFAT-bla M1, carbachol, beta-lactamase ratio, 5 h; at 7.69 µM (top of the series) unless noted. Put shortly: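 Read-out: CCF4 FRET ratio (460 nm/530 nm) after 1 h RT dye loading, used for %activity and AC50 from titration series. Cells: Jurkat NFAT-β-lactamase/M1 line, treated with compound plus 1 uM carbachol for 5 h, 37 °C.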

A short description of assay [4]: Stat Signaling Pathway (AID 446).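 Also: ME-180 cervical cancer cells given 40 pM IL-6 alongside compound; SIE-controlled beta-lactamase reporter measured as 460/530 nm FRET emission ratio; % is scaled to controls: 0 for no effect and ±100 for the full control effect.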 Particulars: ME-180 (cervical carcinoma) SIE beta-lactamase reporter, IL-6 stimulated, 5 h; at 7.69 µM (top of the series) unless noted. A digest of the protocol:
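ME-180 cells carrying a SIE-driven beta-lactamase reporter are stimulated with 40 pM IL-6 for 5 h at 37C in the presence of compound. The 460/530 nm FRET substrate ratio is read after 2.5 h at RT. Data are normalised to 300 pM IL-6 and to 125 nM JAK inhibitor controls.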

Assay [5] addresses Glucocorticoid receptor (Homo sapiens) (UniProt P04150). In words: GR-EFC Redistribution (AID 451; calls by dose curve; also: potency is read from the fitted curve at half-maximal effect). Particulars: CHO-K1 GR-EFC translocation, beta-gal luminescence, 2 h. A digest of the protocol:
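Translocation of GR-ED fusion to nuclear EA restores b-gal, read by luminescence after 1 h room-temperature detection. Engineered CHO-K1 biosensor cells, 1,000/well, exposed 2 h at 37 C to titrations up to 46 uM final.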

Assay [6] addresses Mitogen-activated protein kinase 10 (Mus musculus) (UniProt Q61831). The experiment in a line: JNK3 AlphaScreen Assay (AID 530).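 Also: kinase came from lysate of stimulated human HepG2 cells; signal reports phosphorylation of biotinylated GST-cJun 1-79 at Ser73 with 10 µM ATP; % is scaled to controls: 0 for no effect and ±100 for the full control effect.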 Particulars: JNK3 lysate, c-Jun phosphorylation; series mostly up to 57.1 µM. Put shortly: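 Compound titrations were preincubated 15 minutes at room temperature with substrate, antibody and pre-activated JNK3-containing HepG2 lysate. Reactions were started with 10 uM ATP and stopped with EDTA-containing bead buffer for AlphaScreen detection.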
Background: Alpha assays give light when donor and acceptor beads are brought close together.

Assay [7] addresses 3',5'-cyclic-AMP phosphodiesterase 4B (Homo sapiens) (UniProt Q07343). In words: qHTS Assay for Inhibitors of PDE-IV (AID 607; active = well fitted activation curve with a large enough effect in the main read-out, with a control signal flat, not every such curve was filed as active; also: % of control where 0% means no effect). Particulars: HEK293 ACTOne CNG channel cells, membrane potential fluorescence; series mostly up to 22.9 µM. A digest of the protocol: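 HEK293 ACTOne cells with CNG channel (1000/well), endogenous PDE4; membrane potential dye, compounds up to 22.9 uM final. Fluorescence Ex 535/Em 590; RO 20-1724 (100 uM final) as reference.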
On the technique in general: In qHTS, concentration-response curves come from the screen itself.

A short description of assay [8]: qHTS Assay for Lipid Storage Modulators (AID 1519; calls by dose curve). Particulars: Drosophila S3 cells, BODIPY lipid droplet/cell ratio, laser cytometry, cells loaded with oleic acid; for activity change, negative = inhibition: at 57.5 µM (top of the series). A digest of the protocol:
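Cells seeded at 5,000 per well were treated with compounds over a concentration series and loaded with oleic acid (400 uM, as added). Lipid droplet fluorescence (488 nm excitation, 500-530 nm channel) was read by laser-scanning cytometry and normalized to 20 uM Triacsin C.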

Assay [9] can be described thus: Primary qHTS for small molecule stabilizers of the endoplasmic reticulum resident proteome: Secreted ER Calcium Modulated Protein (SERCaMP) assay (AID 1508630; active = well fitted inhibition curve with a large enough effect; also: % is scaled to controls: 0 for no effect and ±100 for the full control effect). Particulars: SH-SY5Y GLuc-SERCaMP (Gaussia luciferase released on ER calcium loss) secretion, thapsigargin, luminescence; series mostly up to 38.4 µM. Put shortly:
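GLuc-SERCaMP-expressing SH-SY5Y cells, pretreated 16 h with compound, are challenged with thapsigargin to empty ER calcium stores; after 4 h, coelenterazine is added directly to the medium and luminescence is imaged.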

Where [10] appears, read: measured here: cell count channel max response.
Where [11] appears, read: measured here: lipid channel max response.

Inconclusive results are not listed. Active and inactive are the calls of the source. Unless noted, calls follow the shape of the dose curve; as a rule, active = well fitted curve in either direction with a large enough effect (not every such curve was filed as active); inconclusive = small, poorly fitted or top-dose-only effect, or another doubt; inactive = flat fitted curve, though single readings scatter.

Sequence of Lysosomal acid glucosylceramidase (Homo sapiens) (P04062 whole entry, looked up): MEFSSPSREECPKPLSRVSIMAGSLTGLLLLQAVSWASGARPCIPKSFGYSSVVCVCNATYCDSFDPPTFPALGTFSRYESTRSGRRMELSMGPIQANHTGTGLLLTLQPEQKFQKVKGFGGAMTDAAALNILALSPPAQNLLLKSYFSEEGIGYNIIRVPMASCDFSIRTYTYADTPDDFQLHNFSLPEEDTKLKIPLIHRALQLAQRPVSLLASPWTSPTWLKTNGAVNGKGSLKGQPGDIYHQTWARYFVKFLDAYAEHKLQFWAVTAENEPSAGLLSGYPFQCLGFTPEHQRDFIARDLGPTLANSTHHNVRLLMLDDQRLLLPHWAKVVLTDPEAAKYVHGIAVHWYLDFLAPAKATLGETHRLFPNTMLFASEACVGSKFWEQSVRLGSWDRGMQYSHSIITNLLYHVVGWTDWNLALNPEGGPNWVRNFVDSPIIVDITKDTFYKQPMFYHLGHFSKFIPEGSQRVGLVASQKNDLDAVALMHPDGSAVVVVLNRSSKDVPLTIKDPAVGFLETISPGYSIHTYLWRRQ
Sequence of 3',5'-cyclic-AMP phosphodiesterase 4B (Homo sapiens) (Q07343 whole entry, looked up): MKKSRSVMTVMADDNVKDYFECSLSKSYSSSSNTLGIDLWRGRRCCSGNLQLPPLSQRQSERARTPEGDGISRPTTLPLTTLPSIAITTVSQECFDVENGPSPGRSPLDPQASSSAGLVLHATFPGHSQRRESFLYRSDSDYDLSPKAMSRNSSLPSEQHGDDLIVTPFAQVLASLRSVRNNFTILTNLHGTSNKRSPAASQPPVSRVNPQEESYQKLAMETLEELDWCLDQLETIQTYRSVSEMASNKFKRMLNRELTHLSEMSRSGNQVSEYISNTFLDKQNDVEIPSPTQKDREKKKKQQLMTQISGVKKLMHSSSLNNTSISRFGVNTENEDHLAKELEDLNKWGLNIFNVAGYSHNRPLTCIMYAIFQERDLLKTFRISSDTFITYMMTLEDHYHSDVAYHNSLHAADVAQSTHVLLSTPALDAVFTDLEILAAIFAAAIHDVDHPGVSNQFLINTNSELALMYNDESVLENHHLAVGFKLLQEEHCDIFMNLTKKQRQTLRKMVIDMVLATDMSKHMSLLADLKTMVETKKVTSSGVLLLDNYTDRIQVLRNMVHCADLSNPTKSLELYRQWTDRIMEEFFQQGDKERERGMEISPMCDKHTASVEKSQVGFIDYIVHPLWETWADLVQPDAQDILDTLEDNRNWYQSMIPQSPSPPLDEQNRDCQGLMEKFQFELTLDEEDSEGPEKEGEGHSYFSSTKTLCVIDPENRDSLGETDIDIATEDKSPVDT
Sequence of Glucocorticoid receptor (Homo sapiens) (P04150 whole entry, looked up, the tested form may be a part): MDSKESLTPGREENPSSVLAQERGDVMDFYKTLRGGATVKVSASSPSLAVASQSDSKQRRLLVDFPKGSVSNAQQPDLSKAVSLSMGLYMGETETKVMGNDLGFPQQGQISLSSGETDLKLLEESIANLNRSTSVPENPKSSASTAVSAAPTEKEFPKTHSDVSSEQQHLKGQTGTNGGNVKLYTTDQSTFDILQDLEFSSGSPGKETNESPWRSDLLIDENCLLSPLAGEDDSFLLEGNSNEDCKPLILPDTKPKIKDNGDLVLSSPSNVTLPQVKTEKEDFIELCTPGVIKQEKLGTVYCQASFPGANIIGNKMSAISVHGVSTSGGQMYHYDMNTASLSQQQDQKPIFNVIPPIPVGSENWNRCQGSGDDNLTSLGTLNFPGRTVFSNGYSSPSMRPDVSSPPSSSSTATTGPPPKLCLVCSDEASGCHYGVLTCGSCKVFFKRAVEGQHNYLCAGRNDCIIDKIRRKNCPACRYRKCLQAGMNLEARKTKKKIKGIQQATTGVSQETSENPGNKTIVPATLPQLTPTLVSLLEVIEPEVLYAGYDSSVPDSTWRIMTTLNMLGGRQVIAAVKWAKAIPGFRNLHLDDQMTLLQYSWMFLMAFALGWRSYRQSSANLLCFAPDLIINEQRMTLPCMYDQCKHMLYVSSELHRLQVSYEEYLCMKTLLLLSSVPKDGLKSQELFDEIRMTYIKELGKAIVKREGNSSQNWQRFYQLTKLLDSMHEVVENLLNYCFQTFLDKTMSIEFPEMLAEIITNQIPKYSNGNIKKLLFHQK

With `COCC(=O)N1CCC2(CC1)CN(c1ccccc1)C2`, the figures for the Potency in [1] and in [5] were > 11.4 µM (inactive) and > 46 µM (inactive), respectively. Also, the activity change, negative = inhibition in [2] is -8.7% (inactive); in assay [3], 2.5% (inactive); in assay [8] it was 4.95% (inactive). In addition, the activity, negative = inhibition in assay [4] is 10.6% (inactive). Besides, the Potency result in assay [6] and in assay [7] was “inactive” each time. The max response in assay [8] (setting [10]) is 15%; in assay [8] (setting [11]), 21.1%. Also, the result in assay [9] was inactive.
`O=C(Nc1cccc(F)c1)N1CC[C@@]2(CCCN(C(=O)c3csnn3)C2)C1`: the figures for the Potency in assay [1] and in assay [5] were > 11.4 µM (inactive) and > 46 µM (inactive), respectively. The activity change, negative = inhibition in assay [2] is -13.9% (inactive); in assay [3] it was 20.4% (inactive); in assay [8], 3.72% (inactive). The activity, negative = inhibition in assay [4] is -1.73% (inactive). Moreover, the Potency result in assay [6] and in [7] was “inactive” each time. Also, the max response in assay [8] (setting [10]) turned out to be 12.5%; in [8] (setting [11]), 18.5%. The result in assay [9] was inactive.
Take `CC(C)NC(=O)N1CC2(CCN(C(=O)c3cccn3C)CC2)C1`: the Potency was > 11.4 µM (inactive) in assay [1] and > 46 µM (inactive) in assay [5]. The values for the activity change, negative = inhibition in assay [2], in assay [3] and in assay [8] were -10.8% (inactive), -17.2% (inactive) and 2.27% (inactive), respectively. In addition, the activity, negative = inhibition in [4] was 4.27% (inactive). The Potency result in assay [6] and in assay [7] was “inactive” in each case. For the same molecule, the values for the max response in assay [8] (setting [10]) and in assay [8] (setting [11]) were 10.2% and 15.6%, respectively. For the same molecule, in [9], the result was inactive.
On to `O=C(c1cccc(F)c1)N1CCC[C@@]2(CCN(Cc3ccccc3)C2)C1`, for which the Potency in assay [1] was > 11.4 µM (inactive); in assay [5], > 46 µM (inactive). In addition, the activity change, negative = inhibition in assay [2] is -3.14% (inactive); in assay [3] it was -11.7% (inactive); in assay [8], -0.915% (inactive). For the same molecule, the activity, negative = inhibition in [4] was 9.35% (inactive). The Potency entry in [6] and in assay [7] was “inactive” each time. The max response in [8] (setting [10]) worked out at 11.6%; in assay [8] (setting [11]) it was 12%. In addition, in assay [9], the outcome was inactive.
For the molecule `COCC(=O)N1CCC[C@@]2(CCN(Cc3cc(C(F)(F)F)cc(C(F)(F)F)c3)C2)C1`, the Potency in assay [1] is > 11.4 µM (inactive); in [5], > 46 µM (inactive). The activity change, negative = inhibition in assay [2] was 3.75% (inactive); in [3], 6.67% (inactive); in [8] it was 5.27% (inactive). In addition, the activity, negative = inhibition in assay [4] was 9.45% (inactive). The Potency entry in assay [6] and in assay [7] was “inactive” throughout. In addition, the max response in assay [8] (setting [10]) is 7.6%; in [8] (setting [11]), 16.2%. The result in [9] was inactive.
Take `Cc1noc(C)c1C(=O)N1CCC[C@@]2(CCN(C(=O)Nc3cccc(C#N)c3)C2)C1`: the values for the Potency in assay [1] and in assay [5] were > 11.4 µM (inactive) and > 46 µM (inactive), respectively. Further, the activity change, negative = inhibition in assay [2] is -3.34% (inactive); in assay [3], 5.42% (inactive); in assay [8] it was 5.85% (inactive). Moreover, the activity, negative = inhibition in assay [4] was -8.01% (inactive). Further, the Potency result in assay [6] and in assay [7] was “inactive” throughout. Besides, the max response in assay [8] (setting [10]) was 14.6%; in assay [8] (setting [11]), 24.7%. The outcome in [9] was inactive.
Take `O=C(c1cc(C(F)(F)F)cc(C(F)(F)F)c1)N1CCC2(CC1)CCN(c1ccccc1)CC2`: the values for the Potency in [1] and in assay [5] were > 11.4 µM (inactive) and > 46 µM (inactive), respectively. Besides, the activity change, negative = inhibition in [2] was 24.2% (inactive); in [3], -4.75% (inactive); in assay [8], -9.68% (inactive). For the same molecule, the activity, negative = inhibition in [4] is -7.04% (inactive). Besides, the Potency entry in [6] and in assay [7] was “inactive” in each case. Also, the max response in assay [8] (setting [10]) worked out at 10.5%; in [8] (setting [11]) it was 0.292%. The outcome in assay [9] was inactive.
For the molecule `Cc1noc(C)c1C(=O)N1CCC2(CCCN(C(=O)Nc3cccc(C#N)c3)C2)CC1`, the figures for the Potency in [1] and in [5] were > 11.4 µM (inactive) and > 46 µM (inactive), respectively. Further, the activity change, negative = inhibition in assay [2] was -3.54% (inactive); in assay [3] it was -25.9% (inactive); in [8] it was 9.42% (inactive). Further, the activity, negative = inhibition in assay [4] was -0.0853% (inactive). Besides, the Potency entry in assay [6] and in assay [7] was “inactive” throughout. For the same molecule, the max response in [8] (setting [10]) is 12.8%; in assay [8] (setting [11]), 23.7%. In assay [9], the outcome was inactive.

(Values after PubChem BioAssay (NCATS).)
